L3MBTL1 block = L3MBTL1 (human) inhibition; Potency, µM (highest dose often 57.1 µM), inactives show top-dose activity, negative = inhibition, most hits filed as inhibitors; AlphaScreen L3MBTL1–H3K9me1 peptide binding; Q9Y468; AID 485360; 230,000 tested, 0.66% active; further: on the % scale 0 is the no-effect control and ±100 the full control effect; nearly all actives have a fitted effect of over 60% in size
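Displacement of a biotinylated histone H3(1-15) peptide monomethylated at Lys9 (75 nM) from L3MBTL1 (50 nM) was measured by AlphaScreen after a 30 min room-temperature compound incubation; cefsulodin titration served as intraplate control.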
Sfp inh = Sfp phosphopantetheinyl transferase inhibition; Q9F4F7; Biochemical Sfp PPTase activity, qHTS; Potency, µM, without a hit: largest response in the series, negative = inhibition, actives largely listed as inhibitors; 310,000 tested, 3.5% active; AID 1490;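 further: the enzyme is Sfp with the accession as filed and its product quenches rhodamine fluorescence; 0% = enzyme reaction without inhibitor and -100% = no enzyme wells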
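Buffer: 50 mM Hepes-Na pH 7.6, 10 mM MgCl2, 0.01% Nonidet P-40, 0.01% BSA. Enzyme 15 nM, pre-exposed to compound 15 min; substrates then added and fluorescence change tracked over 30 min.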
G9a block = inhibitors of human histone lysine methyltransferase G9a; AID 504332; 350,000 tested, 8.8% active; Q96KQ7; G9a H3K9 monomethylation, AlphaScreen, 2 h; Potency, µM (series often up to 102 µM), without a hit: at the highest dose activity, negative = inhibition, most hits filed as inhibitors; further: on the % scale 0 is the no-effect control and ±100 the full control effect; nearly all actives have a fitted effect of over 75% in size
Target sequence (Q96KQ7 913-1193 limits assumed): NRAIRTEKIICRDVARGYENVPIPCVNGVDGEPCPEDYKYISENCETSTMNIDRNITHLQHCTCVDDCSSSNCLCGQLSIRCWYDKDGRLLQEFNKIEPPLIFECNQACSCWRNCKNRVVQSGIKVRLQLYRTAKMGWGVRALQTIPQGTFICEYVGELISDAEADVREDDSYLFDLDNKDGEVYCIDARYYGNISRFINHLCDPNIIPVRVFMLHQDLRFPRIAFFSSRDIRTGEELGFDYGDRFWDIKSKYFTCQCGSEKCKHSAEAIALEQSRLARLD
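Quantitative HTS format: methyltransferase activity on a biotin-tagged H3K9 peptide is measured by AlphaScreen, using a rabbit anti-monomethyl-H3K9 antibody with streptavidin donor and anti-IgG acceptor beads. Final levels are 20 nM enzyme, 500 nM peptide, 20 uM SAM; 2 h RT.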
BAZ2B inh = BAZ2B (human) inhibition; Q9UIF8; AlphaScreen BAZ2B-H3K14Ac peptide displacement; Potency, µM (series often up to 114 µM), inactives show top-dose activity change, negative = inhibition, actives largely listed as inhibitors; 360,000 tested, 4.4% active; further: on the % scale 0 is the no-effect control and ±100 the full control effect; nearly all actives have a fitted effect of over 60% in size
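Compounds, titrated to a top concentration of 110 uM, were incubated 30 min at room temperature with preformed BAZ2B/acetyl-K14 H3 peptide complex (50 nM each). Proximity signal was measured by AlphaScreen after 20 min with beads.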
JMJD2A Tudor inh = blocks the human JMJD2A Tudor domain. AID 504339. Potency, µM (highest dose often 114 µM), without a hit: top-dose activity change, negative = inhibition, hits mostly inhibitors. 390,000 tested, 4.4% active. AlphaScreen JMJD2A-Tudor / H3K4me3 peptide binding. O75164; further: on the % scale 0 is the no-effect control and ±100 the full control effect; nearly all actives have a fitted effect of over 50% in size
HP1b chromo inh = HP1-beta chromodomain-methylated histone interaction inhibition. AlphaScreen HP1-beta / biotin-H3K9me3 peptide binding. P83916. Potency, µM (top dose mostly 114 µM), without a hit: top-dose activity change, negative = inhibition, most hits filed as inhibitors. 390,000 tested, 0.56% active; further: nearly all actives have a fitted effect of over 70% in size
Target sequence (P83916 whole entry, looked up): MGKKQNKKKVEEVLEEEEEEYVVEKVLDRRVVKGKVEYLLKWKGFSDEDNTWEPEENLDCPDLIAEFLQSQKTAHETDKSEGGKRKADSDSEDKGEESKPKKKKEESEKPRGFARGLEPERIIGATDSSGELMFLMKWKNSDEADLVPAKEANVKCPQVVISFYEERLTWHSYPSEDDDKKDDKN
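HP1-beta protein (50 nM final) preincubated 30 min at room temperature with biotinylated H3(1-18)K9me3 peptide (50 nM) in PBS pH 7.4, 0.01% Tween-20, then compound added for 30 min. AlphaScreen streptavidin donor/nickel chelate acceptor beads (10 ug/mL final), 30 min dark, luminescence read.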
Starred values were filed as active, the others as inactive; u = inconclusive; x = no result shown; [ ] = remark or other dose. Rows were chosen to be rich in hits. Some 12% of all compounds tested hit in one or more screens of this group. The call rests on the fitted dose curve; in most records, active means well fitted curve in the direction sought with a large enough effect; inconclusive means small, poorly fitted or top-dose-only effect, or another doubt; inactive means no such curve, though single readings can be large; an effect the other way counts as inactive or inconclusive. Potency means the concentration at half of the fitted maximal effect.

SMILES | L3MBTL1 block | Sfp inh | G9a block | BAZ2B inh | JMJD2A Tudor inh | HP1b chromo inh
COc1ccc(C(=O)CC2(O)C(=O)N(Cc3ccccc3)c3ccc(Br)cc32)cc1 (stereo not given) | x | x | u | -15.9% | -32.5% | 11.6%
CC(C)Oc1ccc(C(=O)N/N=C/c2ccc(-c3ccc(S(=O)(=O)Nc4ncccn4)cc3)o2)cc1 | x | 79.4µM* | 50.1µM* | u | u | -5.7%
CC(=O)Nc1ccc(N=C(C2=C(O)c3ccccc3C2=O)c2ccccc2)cc1 | -21.6% | -9.3% | 39.8µM* | 39.8µM* | 56.2µM* | u
CC(C)CCNC(=O)C1CCN(Cc2cccc(OCc3ccccc3)c2)CC1 | 6.9% | -28.7% | x | u | 10µM* | u
C/C=C/c1ccc(OCC(=O)OCc2csc(CC(=O)Nc3ccccc3C)n2)c(OC)c1 | x | -1.5% | x | -7.8% | -10.2% | 3.8%
O=C(COc1ccc([N+](=O)[O-])cc1)NNC(=S)NC(=O)c1ccc(Br)cc1 | 43.8% | 44.7µM* | 2.82µM* | 1.5% | 50.1µM* | u
Cc1ccc(-c2cc(NC(=O)CCl)n(-c3ccccc3)n2)cc1 | -2.3% | 13.1% | -45.9% | -17.8% | 79.4µM* | -2.7%
COCCN(C(=S)Nc1c(C)cc(C)cc1C)C(C)c1cccs1 (stereo not given) | x | 50.1µM* | u | -20.4% | -9.5% | 21.2%
COc1cccc(NC(=O)c2oc3ccc(S(=O)(=O)N(C)C4CCCCC4)cc3c2C)c1 | x | x | -4.5%[59 µM] | -3.0% | -14.7% | 24.6%
COc1ccccc1C(CNC(=O)CCNS(=O)(=O)c1ccc(Br)cc1)N1CCCC1 (stereo not given) | x | x | x | x | -12.4% | 31.2%
O=Nc1c(-c2c(O)[nH]c3ccccc23)[nH]c2ccccc12 | x | -27.6% | 8.91µM* | x | x | x
Cc1ccc2c(CC(=O)Nc3c(C(=O)c4ccc(C)c(F)c4)oc4ccccc34)coc2c1 | x | x | -34.1%[59 µM] | -12.9% | 2.1% | 20.5%
Cc1cc(/C=C2\SC(=O)N(C)C2=O)c(C)n1-c1ccc(S(N)(=O)=O)cc1 | x | -2.4% | 44.7µM* | -2.8% | -8.4% | 23.5%
O=C(Nc1ccccc1N1CCCC1)c1cccc(F)c1 | x | 11.5% | 35.5µM* | u | -16.0% | 25.6%
COc1ccc(/C(C)=N/OCC(=O)Nc2nc3ccccc3s2)cc1OC | -6.8% | u | 50.1µM* | u | -34.7% | -11.1%
O=C(CN1CCN(S(=O)(=O)c2ccc(F)cc2)CC1)Nc1ccc(Cl)cn1 | -0.5% | 21.7% | x | -3.5% | -5.9% | 22.5%
FC(F)(F)c1cnc(-n2cc[nH]c2=S)c(Cl)c1 | x | -1.7% | 31.6µM* | 13.3% | 79.4µM* | 29.1%
C/C(=N/NC(=O)c1cccs1)c1c(C)[nH]n(-c2nc3ccccc3s2)c1=O | 18.7% | 7.6% | 26.3%[59 µM] | 6.0% | -21.3% | 23.7%
CCN(Cc1ccncc1)C(=O)CC1C(=O)NCCN1Cc1ccc(F)c(F)c1 (stereo not given) | -4.4% | 79.4µM* | u | -28.7% | -9.7% | 70.1%
CCOC(=O)CNC(=S)N(Cc1ccc(C)cc1)Cc1ccc(C)o1 | 4.3% | u | 24.5%[59 µM] | -2.3% | -11.0% | -0.1%
Cc1nccc(-c2cccc(N/N=C(\C#N)C(=O)c3ccccc3)c2)n1 | -16.6% | 2.5% | u | -28.0% | u | -5.4%
C=CCNC(=O)N1CCc2nc(-c3ccccc3)c3c(c2C1)CO[C@@H](C)C3 | x | 11.8% | x | x | x | x
COc1ccc(Cc2n[nH]c(=S)n(N)c2=O)cc1 | 14.6% | 56.2µM* | u | -24.7% | -9.0% | 45.0%
CCCN(CCO)Cc1cccc(Br)c1 | 6.7% | -18.0% | u | 50.1µM* | 4.47µM* | u
O=C(C1=NN[C@@H]2C(=O)N(c3cccc(C(F)(F)F)c3)C(=O)[C@H]12)c1cnccn1 | -2.1% | -25.4% | 39.8µM* | -34.2% | u | 45.7%
Cc1[nH]n(-c2ccccc2)c(=O)c1/C=N/NC(=O)c1ccc(O)cc1O | x | 6.6% | u | 25.1µM* | 22.4µM* | 57.0%
COc1cccc(C(=O)CN2CCN(S(=O)(=O)c3ccc(Cl)cc3)CC2)c1 | x | x | 10µM* | -16.6% | -15.9% | 40.2%
CCCOC(=O)C1=C(C)NC2=C(C(=O)C(C(=O)OC)C(C)C2)C1c1ccc(N(CC)CC)cc1 (stereo not given) | -17.7% | -10.7% | 3.55µM* | u | -32.3%[57.1 µM] | -5.7%

Assay outcomes from PubChem BioAssay.
